gsp antag: qHTS for Antagonists of gsp, the Etiologic Mutation Responsible for Fibrous Dysplasia/McCune-Albright Syndrome: qHTS. Potency, µM (series often up to 76.9 µM), most hits filed as inhibitors. 340,000 compounds, 0.4% hits. AID 624288, 2012. gsp-mutant cells, cAMP HTRF, 30 min; calls by dose curve; cell line not stated here;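 also: intracellular cAMP measured with PDE inhibitor Ro 20-1724 present during compound exposure; nearly all actives have a fitted effect of over 65% in size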
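G418-selected cells were plated in DMEM/10% FBS for 16-24 h at 37C, then treated with compounds plus the PDE inhibitor […] (300 uM solution added) for 30 min at 37C. Intracellular cAMP was measured by HTRF after 30 min lysis at room temperature.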
gsp ag: qHTS for Agonist of gsp, the Etiologic Mutation Responsible for Fibrous Dysplasia/McCune-Albright Syndrome: qHTS; gsp mutant cells, cAMP HTRF, 30 min; Potency, µM (titrated, usually from 76.9 µM), hits mostly activators; 340,000 compounds, 0.13% hits; AID 624287, 2012; active = well fitted activation curve with a large enough effect; inconclusive = small, poorly fitted or top-dose-only effect, or another doubt; inactive = no such curve, though single readings can be large or run the other way; cell line not stated here;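 also: phosphodiesterase inhibitor Ro 20-1724 added with compounds to block cAMP breakdown; nearly all actives have a fitted effect of over 60% in size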
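Cells in DMEM/10% FBS with G418 were pretreated with compounds in DMSO plus […] (300 uM stock) for 30 min at 37C. cAMP was measured by HTRF (cAMP-d2 plus anti-cAMP antibody-K) after 30 min at room temperature.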
IL2 activator: qHTS of IL-2 Activators | IL-2 activation reporter assay, cell-based qHTS; stimulated with anti-CD3/CD4/CD28 beads; in transgenic mouse T cells | activation, % (series mostly up to about 46 µM) | 360,000 compounds, 0.065% hits; in the data active = activation above about 50%; inconclusive = mostly about 30% to 49%
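Unstimulated transgenic mouse T cells; 60-min compound exposure; bead-based TCR/CD4/CD28 stimulation; 18 h culture, 37 degrees C; dual fluorescence (EGFP, DsRed) plate cytometry.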
BRCA1 expr up: qHTS Assay to Identify Small Molecule Activators of BRCA1 Expression | MCF7-BRCA1-FFLuc reporter, luminescence, 48 h; response scale: scaled: vehicle 0%, 10 µM genistein 100% | 380,000 compounds, 1.1% hits | Potency, µM (highest dose often 46.1 µM), hits mostly activators; also: nearly all actives have a fitted effect of over 80% in size
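MCF7-BRCA1-FFLuc cells, 2000/well in phenol-red-free MEM, attached 2 h then treated 48 h at 37 C. Luciferase luminescence read 15 min after reagent; normalized to genistein maximum activation (10microM) and DMSO, concentration-response fitted.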
mIDH1 inhibitor: qHTS for Inhibitors of mutant isocitrate dehydrogenase 1 (IDH1): qHTS; Potency, µM (top dose mostly 76.6 µM), most hits filed as inhibitors; IDH1-R132H enzyme, NADPH consumption, diaphorase/resazurin fluorescence; Isocitrate dehydrogenase [NADP] cytoplasmic (Homo sapiens), O75874; 390,000 compounds, 0.093% hits; also: nearly all actives have a fitted effect of over 65% in size
Target sequence (O75874 whole entry R132H, stated change not applied): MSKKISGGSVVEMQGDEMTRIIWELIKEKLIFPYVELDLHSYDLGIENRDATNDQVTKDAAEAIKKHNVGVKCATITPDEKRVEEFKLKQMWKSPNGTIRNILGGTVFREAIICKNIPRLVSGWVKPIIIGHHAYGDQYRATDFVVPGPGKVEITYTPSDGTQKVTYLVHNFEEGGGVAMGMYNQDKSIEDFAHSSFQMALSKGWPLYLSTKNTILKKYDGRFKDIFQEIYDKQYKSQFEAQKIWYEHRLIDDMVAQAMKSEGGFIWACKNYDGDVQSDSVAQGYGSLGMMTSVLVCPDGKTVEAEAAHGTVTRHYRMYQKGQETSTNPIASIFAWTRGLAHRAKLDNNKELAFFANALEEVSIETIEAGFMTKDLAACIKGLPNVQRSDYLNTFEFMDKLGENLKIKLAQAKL
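IDH1-R132H (0.5 ug/mL) preincubated 30 min with compound, then NADPH (0.016 mM) and alpha-KG (2 mM) added; 80 min at RT, pH 7.5. Remaining NADPH coupled via diaphorase/resazurin to fluorescence (540/590 nm); concentration-response curves normalized to no-enzyme control.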
Numbers stand for hits; i = inactive; ? = inconclusive; nt = not tested or not shown; [ ] = dose if it differs, or a comment. Sampled rows, rich in hits. Any-hit rate of the full collection: about 1.5%. Unless noted, calls follow the shape of the dose curve; as a rule, active = well fitted curve in the direction sought with a large enough effect; inconclusive = small, poorly fitted or top-dose-only effect, or another doubt; inactive = no such curve, though single readings can be large; an effect the other way counts as inactive or inconclusive.

SMILES | gsp antag | gsp ag | IL2 activator | BRCA1 expr up | mIDH1 inhibitor
CCCCOC(=O)c1ccc(NC(=O)c2cnccn2)cc1 | i | i | i | i | i
CCCCNC(C(=O)Nc1cccc(S(=O)(=O)N2CCOCC2)c1)c1ccccc1 (configuration not stated) | 11µM | i[15.4 µM] | i | i | i
Cc1cc(C)n2nc(C(=O)N3CCN(c4ccc([N+](=O)[O-])cc4)CC3)nc2n1 | 11µM | i | i | i | i
O=C(O)c1ccccc1C(=O)Nc1ccc(-c2csc(-c3ccccc3)n2)cc1 | i | i | i | 7.1µM | i
Cc1ccc(C(C)(C)C)cc1S(=O)(=O)Nc1cccc(C(=O)N2CCN(c3ccccn3)CC2)c1 | 40µM | i | i | i | i
COc1ccc(/C=C/c2cnccn2)cc1OC | nt | nt | nt | i | nt
CCOc1ccc(/C(O)=C2/C(=O)C(=O)N(c3ccccn3)C2c2ccc(F)cc2)c(C)c1 (configuration not stated) | i | 16µM | i | i | i
FC(F)(F)C(F)(F)C(F)(F)c1nc2ccccc2[nH]1 | nt | nt | nt | i | nt
Cc1ccc(-n2nc(CO)c(C(=O)NCCCc3ccccc3)n2)cc1C | nt | nt | nt | nt | i
O=C(Nc1ccc(Cl)cc1)c1ccc2oc(=O)n(Cc3ccccc3)c2c1 | nt | nt | nt | i | i
O=C(CSc1nc2ccccc2n1CC(=O)N1CCCCC1)N1CCCCC1 | i | i[15.4 µM] | i | i | i
COC(=O)c1cc(-c2ccc3c(c2)OCO3)nc2ccccc12 | ? | i | i | i | i
O=C(CN1C(=O)NC2(CCCCCC2)C1=O)c1ccc(F)cc1 | i | i[15.4 µM] | i | i | i
CCOC(=O)c1c(-c2ccccc2)csc1NC(=O)/C(C#N)=C/c1ccc(O)c(OC)c1 | i | i | 58 | i | i
O=C(Nc1nccs1)c1ccc(-c2ccc([N+](=O)[O-])cc2)o1 | i | i[15.4 µM] | i | 3.2µM | i
CN1CCOc2cc(S(=O)(=O)N3CCN(c4nc(-c5cccs5)nc5ccccc45)CC3)ccc21 | nt | nt | nt | i | nt
O=C(COc1ccccc1O)Nc1ccc(Cl)cc1 | 35µM | i | i | i | i
Cc1cc(C)c(C#N)c(SCc2ccc(F)cc2)n1 | i | i | i | i | i
Cc1cccc(-c2nc(CSCC(=O)N3CCN(c4cccc(C)c4C)CC3)c(C)o2)c1 | nt | nt | nt | nt | i
CCC(=O)N1c2ccccc2CC1C(=O)NCCc1ccc(Cl)cc1 (configuration not stated) | nt | nt | nt | nt | i
Cc1oc(-c2cccc(Cl)c2)nc1CSCC(=O)NCc1ccccc1Cl | nt | nt | nt | nt | i
COc1ccc(OC)c(/C=C/c2ccc3ccccc3[n+]2C)c1 | nt | nt | nt | i | nt
Cn1c2c(c(=O)n(C)c1=O)C(C(F)(F)F)(C(F)(F)F)N=C(c1ccc(Cl)cc1)N2 | 40µM | i | i | i | i
O=C(CSc1cn(CC(=O)N2CCCC2)c2ccccc12)Nc1ccccc1C(F)(F)F | nt | nt | nt | nt | i
COc1ccc(CNC(=O)CCCn2nc(C)c3c(C)n(-c4ccc(C)cc4)nc3c2=O)cc1 | i | i | i | i | i
SMILES | gsp antag | gsp ag | IL2 activator | BRCA1 expr up | mIDH1 inhibitor
CCCc1ccc2oc(C(=O)NCCc3nc(C(=O)OCC)cs3)c(C)c2c1 | ? | i[15.4 µM] | i | i | i
COc1ccc(NC(=O)CSc2nnc(-c3nonc3NC(C)=O)n2C)cc1Cl | nt | nt | nt | nt | i
COc1ccc(NC(=O)c2coc3ccccc23)cc1OC | i | i | i | 10µM | i
CCN(CC)C1Oc2cc3c(cc2C(c2cc(OC)c(OC)c(OC)c2)C1C)OCO3 (configuration not stated) | i | i | i | i | i
O=C(CSc1nnc2ccccn12)c1ccc2c(c1)OCCO2 | i | i | i | 7.1µM | i
CCn1cc(C(=O)NCc2ccccc2Cl)c(=O)c2cc(S(=O)(=O)N3CCc4ccccc4C3)ccc21 | nt | nt | nt | i | i
N#CC1=C(N)C2=CCCC[C@H]2[C@H](c2ccccc2)C1(C#N)C#N | i | i | i | i | 23.3µM
CN(C)c1ccc(/C=N/NC(=O)c2ccnn2C)cc1 | i | i | i | 13µM | i
CCN(CC)CCN(C(=O)c1ccc([N+](=O)[O-])cc1)c1nc2c(OC)cccc2s1 | i | 13µM | i | i | i
Cc1cc(C)c(C#N)c(SCC(=O)Nc2ccc3c(c2)OCO3)n1 | i | ? | i | 11.2µM | i
CN(C)S(=O)(=O)c1ccc(Cl)c(C(=O)OCC(=O)NC(=O)NC2CCCC2)c1 | 1µM | i | i | i | i
CCc1ccc(NC(=O)C2CCN(S(C)(=O)=O)CC2)cc1 | i | i | 56 | i | i
Cc1ccc2oc(-c3cccc(NC(=O)COc4ccc(Cl)cc4)c3C)nc2c1 | nt | nt | nt | i | nt

Screening data as filed in PubChem BioAssay.
